An excerpt weighted towards active compounds, which were near 20% of everything screened.
Pf growth 48h: Primary qHTS for delayed death inhibitors of the malarial parasite plastid, 48 hour incubation | P. falciparum luciferase growth in erythrocytes, 48 h | Potency, µM (top dose mostly 28.7 µM), inactives show at the top dose activity change, negative = inhibition, most hits filed as inhibitors | actives 5.9% (n = 310,000); also: potency is read from the fitted curve at half-maximal effect; % is scaled to controls: 0 for no effect and ±100 for the full control effect
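Compounds are pin-transferred into medium, infected erythrocytes (2% hematocrit, 0.1% parasitemia final) are added, and plates sit one parasite generation at 37 C in 5% CO2. Detection reagent is then added and luminescence measured.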
Cycloheximide cs: Cycloheximide Counterscreen for Small Molecule Inhibitors of Shiga Toxin; cell reporter, cycloheximide protein synthesis inhibition counterscreen; max response, %; actives 12% (n = 300,000); AID 2314, 2010; in the data active = max response mostly above about 13%, no sharp cut-off; inactive = mostly below about 14%; also: read at 38.3 µM for the half of the compounds with a filed dose; 0% is about no effect
Shiga inhibitor: A qHTS for Small Molecule Inhibitors of Shiga Toxin; Vero cells, Shiga toxin protein synthesis inhibition reporter; inhibition, % at 38.7 µM; actives 9.2% (n = 290,000); in the data active = inhibition mostly above about 28%, no sharp cut-off; inactive = mostly below about 43%; also: 0% is about no effect
Pf growth 96h: Primary qHTS for delayed death inhibitors of the malarial parasite plastid, 96 hour incubation; AID 504834, 2011; actives 6.9% (n = 320,000); P. falciparum luciferase reporter growth, 96 h; Potency, µM (top dose mostly 28.7 µM), inactives show top-dose activity change, negative = inhibition, hits mostly inhibitors; also: potency is read from the fitted curve at half-maximal effect; % is scaled to controls: 0 for no effect and ±100 for the full control effect
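Cell-based qHTS: luciferase-tagged P. falciparum in erythrocytes (2% hematocrit, 0.05% parasitemia final) incubated with compounds for 96 hours, 37 C, 5% CO2; luciferase detection reagent then added and luminescence measured.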
HCMV antiviral: qHTS Assay for inhibitors of the human cytomegalovirus (HCMV); HFF cells, HCMV-luciferase reporter, 72 h; stronger effect = lower value; activity change, negative = inhibition, % at 57.5 µM; actives 4.5% (n = 410,000); AID 1259415, 2018; in the data active = activity change below about -60%; inconclusive = no clear call, values can overlap the other calls; inactive = above about -39%; also: % is scaled to controls: 0 for no effect and ±100 for the full control effect
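Two compound doses tested in HFFs infected with HCMV-luciferase, MOI 1 PFU/cell, 72 h at 37C. Lysate luminescence read with OneGlo; data normalized against buffer-only and 10uM Salinomycin inhibitor controls.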
Numbers without * were called inactive; i = inactive; ? = inconclusive; . = no result shown. Unless noted, calls follow the shape of the dose curve; as a rule, active = well fitted inhibition curve with a large enough effect; inconclusive = small, poorly fitted or top-dose-only effect, or another doubt; inactive = no such curve, though single readings can be large or run the other way.

SMILES	Pf growth 48h	Cycloheximide cs	Shiga inhibitor	Pf growth 96h	HCMV antiviral
CCCc1ccc(-c2ccc(C(=O)Oc3ccc(OCC)cc3)cc2)nc1	.	.	.	.	38
COc1ccc(OC)c(/C=N/NC(=O)CSc2cc(C)nc3c(OC)cccc23)c1	-10%	-1	-18	8.3µM*	-31
CCOC(=O)CCNC(=O)N1CCN(S(=O)(=O)c2ccc3c(ccn3C)c2)CC1	.	.	.	.	16
CC(C)CCC1(CCNC(=O)c2cccs2)CCOC(C)(C)C1 (centres undefined)	?	-2	6	-30%	2
CCCCNC(=O)/C=C/c1ccc(OC)c(Br)c1	-10%	12	-1	-19%	-34
CC(=O)Nc1ccc(NC(=S)NC(=O)c2ccc([N+](=O)[O-])cc2)cc1	19%	-5	20	27%	0
CCOC(=O)/C(=C\Nc1ccc(OC(F)(F)F)cc1)Sc1ncc(C(F)(F)F)cc1Cl	2.1µM*	-3	-25	.	9
Cc1cccc(Oc2nc3ccccn3c(=O)c2/C=C(\C#N)C(=O)NC2CCS(=O)(=O)C2)c1 (centres undefined)	-10%	-2	-9	-15%	20
Cc1ccc(-c2nc3nc4ccccc4nc3n2Cc2ccco2)cc1	147%	52*	63*	-77%	60
Cc1ccc(NC(=O)Nc2ccc3nc(N4CCN(C)CC4)cc(C)c3c2)cc1C	.	.	.	.	-100*
COc1ccc(C(=O)N2CCCCC2CCN2CCCCC2)cc1 (centres undefined)	.	.	.	.	36
CN1CCN(c2nc(C#N)cc(-c3ccccc3)n2)CC1	?	4	-12	-7%	-23
O=C(NNC(=O)C1CCN(C(=O)Nc2ccccc2)CC1)c1ccc(F)cc1	9%	.	.	20%	-21
COc1cc(C(CCN2CCOCC2)c2c(OC)cc(OC)c3c(-c4ccccc4)cc(=O)oc23)cc(OC)c1OC (centres undefined)	.	-3	i	.	-22
O=C(CCc1nnc(C2CCCCC2)o1)N1CCN(Cc2ccccc2)CC1	5%	17	-5	23%	26
CCc1nc(NCc2ccccn2)c2oc3ccccc3c2n1	-22%	-4	4	?	-63*
CC(C)n1nnnc1SCC(=O)NNC(=O)C1CCCCC1	8%	-5	-13	9%	40
O=C1CC(c2ccco2)Sc2nc3ccccc3n21 (centres undefined)	36%	36*	82*	46%	77
Cc1cc(NC(=O)C(C)(C)C)cc(-c2nc3ncccc3o2)c1O	.	.	.	.	-12
c1ccc2c(c1)Cn1nc(Cc3nc4c(s3)CCCC4)nc1-2	26%	35*	74*	15%	49
Cc1ccc(NC(=O)CS(=O)c2ccccc2N)c(C)c1 (centres undefined)	111%	38*	35	52%	-9
O=C(NCCc1cccs1)C1CC(c2ccccc2F)=NO1 (centres undefined)	45%	11	19	60%	-2
CC(C)(C)n1nc(-c2ccc(Cl)cc2)c2c(N)ncnc21	12µM*	-2	-17	3.7µM*	?
Cc1ccccc1/C=N/Nc1nc2ccccc2[nH]1	?	49*	76*	-35%	-10
COc1ccc(C(CCN2CCCC(C)C2)c2c(OC)cc(OC)c3c(C)cc(=O)oc23)cc1 (centres undefined)	2.9µM*	-5	-2	2.6µM*	6
SMILES	Pf growth 48h	Cycloheximide cs	Shiga inhibitor	Pf growth 96h	HCMV antiviral
Cn1nc(C(F)(F)F)cc1-c1ccc(S(N)(=O)=O)s1	27%	38*	68*	62%	-19
O=C(NCCCCc1ccccc1)c1ccccc1F	23%	17*	19	10%	35
Cc1ccc(-c2nc(N)c3c(-c4ccc(C)cc4)nn(C(C)(C)C)c3n2)cc1	-17%	6	7	?	?
Cc1ccc(NC(=O)C(=O)NNC(=O)c2cccs2)cc1	19%	29*	38	?	94
O=C(Nc1cccc(Cl)c1)c1ccc(Cn2cc(Cl)cn2)cc1	-10%	15*	79*	-9%	-14
CCc1nc(SCC(=O)N2CCc3cc(OC)c(OC)cc3C2)c(C#N)cc1C	.	.	.	.	-31
Cc1occc1-c1nnc(SC(C)C(=O)Nc2ccccc2F)o1 (centres undefined)	66%	.	.	-45%	48
Cc1ccc([N+](=O)[O-])cc1-c1[nH]c(-c2ccc(O)c(O)c2)nc1-c1ccccc1	.	-4	1	20%	?
CCOC(=O)C1=CCN(S(=O)(=O)c2ccc(C)cc2)C1c1ccc(CC)cc1 (centres undefined)	.	.	.	.	-97*
CC(Sc1nc2c(c(=O)[nH]1)CCCC2)C(=O)Nc1cc(C(F)(F)F)ccc1Cl (centres undefined)	.	.	.	.	3
O=C(C1=C[C@@H](C2CCCCC2)C[C@@H](OCc2ccc(CO)cc2)O1)N1CCN(Cc2ccc3c(c2)OCO3)CC1	4.7µM*	-3	-15	13µM*	8
CCc1ccc2c(c1)c1nnc(NN)nc1n2C	12µM*	-1	-6	?	15
CCOC(=O)c1cnc(N2CCN(C(=O)OCC)CC2)[nH]c1=O	11%	2	-5	168%	-16
c1ccc2c(c1)OCC(CNCC1COc3ccccc3O1)O2 (centres undefined)	5%	-4	-2	0.21µM*	61
Cn1cc2ccc(N)cc2n1	37%	6	-20	-3%	-15
CCC(C(=O)NCc1ccco1)n1nc(C)c2c(C)n(-c3ccc(C)cc3)nc2c1=O (centres undefined)	-6%	2	-8	16%	-24
O=C(CSc1nnc(NC(=O)c2ccccc2[N+](=O)[O-])s1)NC1CCCC1	.	.	.	.	55
CC(=O)Nc1ccc(C(=O)OCC(=O)N(c2ccccc2)C2CCS(=O)(=O)C2)cc1 (centres undefined)	-12%	.	.	2%	1
O=C(CC1(O)C(=O)N(Cc2cccc3ccccc23)c2ccccc21)c1cccnc1 (centres undefined)	.	-1	-10	3.7µM*	11
Cc1ccccc1-c1csc(C(O)c2ccc(F)cc2)n1 (centres undefined)	.	.	.	.	28
COC(=O)c1cccc(-n2c(C)cc(C=O)c2C)c1C	7%	19*	49*	?	82
CC[C@]12C(=O)N(C)C[C@H]([C@@H]3C(=O)N(Cc4ccccc4)C(=O)[C@@H]31)N2C(=O)c1ccc(C(C)(C)C)cc1	.	.	.	.	-17
COc1ccc(NC(=S)Nc2ccc(OCc3ccccc3)cc2)c(OC)c1	0%	7	19	-23%	-76*
CCCN(Cc1ccccc1)C(=S)Nc1ccc(OCC)cc1	19%	19*	25	42%	-19
COCCNC(=O)C(=O)c1cc(C)n(-c2ccc([N+](=O)[O-])cc2)c1C	?	-3	-17	-17%	28
NC(=O)CCC(NC(=S)Nc1ccccc1)C(=O)O (centres undefined)	30%	-1	-8	28%	-31
CCOC(=O)c1[nH]c2c(c1-c1ccccc1)C(=O)CC(c1ccc(OC)c(OC)c1)C2 (centres undefined)	?	15*	-11	10µM*	?
O=C(CN1CCN(Cc2ccc(F)cc2Cl)C1=O)NCCc1ccccc1	.	14*	16	?	38
CCOC(=O)CN1C(=O)/C(=C/c2cccc(Br)c2)Oc2ccccc21	?	-6	-12	18%	-31
O=C(Nc1ccc2c(c1)nc1n2CCN(Cc2ccccc2)C1)c1cccs1	?	13	15	16%	-23

Screening data from PubChem BioAssay.
